Experimental data as given in PubChem BioAssay AID488832 (National Center for Advancing Translational Sciences (NCATS), 2010).
Inconclusive results are not listed. Calls of active or inactive are those of the source. Calls follow the shape of the dose curve; as a rule, active = well fitted activation curve with a large enough effect; inconclusive = small, poorly fitted or top-dose-only effect; inactive = no such curve, though single readings can be large or run the other way.

assay: Confirmation Concentration-Response Assay for Enhancers of SMN2 Splice Variant Expression for Further Probe SAR; settings: HEK293 SMN2 exon7-luciferase splicing reporter, luminescence, 30-36 h; series mostly up to 46.1 µM; activity, positive = activation: at the top concentration
From the text: NIH Chemical Genomics Center [NCGC] NIH Molecular Libraries Probe Production centers Network [MLPCN] MLPCN Grant: R03 MH084179-01 Assay Submitter (PI): Elliot Androphy NCGC Assay Overview: Spinal muscular atrophy (SMA) is caused by insufficient levels of the survival motor neuron protein SMN. The SMN locus on chromosome 5q13 contains two inverted copies of SMN called SMN1 and SMN2 which are 99% identical at the amino acid level. SMN1 is a fully functional protein and SMN2 skips exon 7 90% of the time. Skipping of exon 7 produces non-functional protein product. 10% of the SMN2 protein includes exon 7 and is fully functional. In the SMA disease state, mutations in the SMN1 locus are the cause of the disease state. Because only 10% of SMN2 is of the fully functional form, it is not sufficient to overcome the deficiency produced by the loss of the SMN1 product. A therapy that either increase the amount of SMN2 product made or to increase the inclusion of exon 7 has been proposed for the treatment of SMA. We have designed an assay to identify small molecules that can increase the amount of functional SMN2 product by appending a luciferase reporter gene after the native SMN2 gene, such that inclusion of exon 7 in the expressed product places the luciferase sequence in frame, thus generating functional luciferase enzyme.
NCGC Assay Protocol Summary: This screen utilizes a luciferase reporter gene assay, combining the promoter with the major portion of the native SMN2 cDNA (exons 1 -7, intron 8 , exon 8 fused to luciferase) stably expressed in HEK293 cells. Compounds that increase luciferase signal presumably enhance expression of the functional SMN2 splice variant. Passaging media contained DMEM w/ glutamax (+phenol red) 10% FCS, 1x pen/strep, 200 ug/ml hygro, 1x sodium pyruvate. Assay media contained DMEM w/ glutamax (-phenol red) 10% FCS, 1x pen strep, 1x pyruvate Sequence, Parameter, Value, Description (1) Cells, 5 uL, 2000 cells/well, 1536 TC treated White solid bottom plate (2) Time, 10-12 hours, 37C 5% CO2 (3) Compound, 23 nl, MLSMR Library (4) Control Compound, 23 nL, Sodium butyrate st 4.5mM (final) conc (5) Time, 30-36 hours, 37C 5% CO2 (6) Reagent, 3 ul, One Glo (TM) from Promega (7) Time, 5-15 minutes, Room temp (8) Detector, Viewlux: luminescent read, 60 second integration, high speed 2x binning Keywords: Spinal muscular atrophy, SMA, SMN2, high throughput screening, MLSMR, MLPCN, NIH Roadmap, qHTS and NCGC

Row | SMILES | Potency | activity, positive = activation
1 | NC(=O)C1CCN(c2nc(-c3ccc([N+](=O)[O-])cc3)cs2)CC1 | 5470 nM (active) | –
2 | Cc1ccc(-c2ccnc(N3CCC(C(N)=O)CC3)n2)cc1 | 308 nM (active) | –
3 | CC(=O)C1CCN(c2ncc(-c3ccc4c(c3)OCCCO4)s2)CC1 | – | -9.36% (inactive)
4 | NC(=O)C1CCN(c2ncc(-c3ccc4c(c3)OCO4)s2)CC1 | 48.7 nM (active) | –
5 | CC(=O)C1CCN(c2ncc(-c3cccc(N(C)C)c3)s2)CC1 | 2740 nM (active) | –
